How the values were obtained:
Assay in all cases: DAPPL (digital affinity profiling via proximity ligation, sequencing); 10 mM Tris-HCl pH 7.5, 50 mM NaCl, 1 mM DTT, 4% glycerol, room temperature, 30 min; GST-TFs on glutathione beads, 16-mer random dsDNA library, 0.1% formaldehyde crosslink after washing; high values mean tight binding
FEV = target: T1, FEV (Homo sapiens, UniProt Q99581 1-238); details: protein: recombinant; tags: N-terminal GST; dsDNA, one strand shown
T1 sequence: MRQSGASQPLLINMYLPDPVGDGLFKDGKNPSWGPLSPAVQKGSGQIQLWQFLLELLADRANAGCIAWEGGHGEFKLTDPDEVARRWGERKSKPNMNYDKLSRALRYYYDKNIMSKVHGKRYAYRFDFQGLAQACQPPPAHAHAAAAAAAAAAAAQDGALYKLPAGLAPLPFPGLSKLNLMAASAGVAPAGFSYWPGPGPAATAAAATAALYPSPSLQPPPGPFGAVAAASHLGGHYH
How it was run: (§1)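 Pools were built from human transcription factors expressed in yeast as GST fusions, captured on glutathione beads and DNA-barcoded, along with a tag-only sample. Incubation with 200 nmole of a 16-mer random double-stranded DNA library lasted 30 min at room temperature in Tris/NaCl/DTT/glycerol buffer, and was followed by washing, 0.1% formaldehyde crosslinking, proximity ligation, PCR amplification and Illumina NextSeq500 sequencing. Binding signal is the quotient of each hexamer's read frequency for a factor and its frequency for the tag-only sample.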

ETV5 = ETV5 (Homo sapiens, UniProt P41161 1-510); details: protein: recombinant; tags: N-terminal GST; dsDNA, one strand shown
ETV5, sequence (P41161 whole entry): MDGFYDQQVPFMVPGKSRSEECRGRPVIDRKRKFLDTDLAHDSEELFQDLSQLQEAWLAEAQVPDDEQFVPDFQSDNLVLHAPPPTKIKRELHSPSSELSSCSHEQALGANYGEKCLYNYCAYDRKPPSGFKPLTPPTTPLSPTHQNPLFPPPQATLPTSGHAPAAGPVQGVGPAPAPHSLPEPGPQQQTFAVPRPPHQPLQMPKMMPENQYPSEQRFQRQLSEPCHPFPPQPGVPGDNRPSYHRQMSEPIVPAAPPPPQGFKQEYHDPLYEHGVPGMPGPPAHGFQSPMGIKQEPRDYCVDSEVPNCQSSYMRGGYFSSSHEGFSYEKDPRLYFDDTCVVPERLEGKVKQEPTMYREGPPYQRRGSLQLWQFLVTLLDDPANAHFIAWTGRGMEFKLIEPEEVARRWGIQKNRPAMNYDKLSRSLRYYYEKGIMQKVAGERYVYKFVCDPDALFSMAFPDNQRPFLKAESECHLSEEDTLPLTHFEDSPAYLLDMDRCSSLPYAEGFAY
How it was run: as §1

HSF1 = HSF1 (Homo sapiens, UniProt Q00613 1-529); details: protein: recombinant; tags: N-terminal GST; chain copies: 3; dsDNA, one strand shown
HSF1, sequence (Q00613 whole entry): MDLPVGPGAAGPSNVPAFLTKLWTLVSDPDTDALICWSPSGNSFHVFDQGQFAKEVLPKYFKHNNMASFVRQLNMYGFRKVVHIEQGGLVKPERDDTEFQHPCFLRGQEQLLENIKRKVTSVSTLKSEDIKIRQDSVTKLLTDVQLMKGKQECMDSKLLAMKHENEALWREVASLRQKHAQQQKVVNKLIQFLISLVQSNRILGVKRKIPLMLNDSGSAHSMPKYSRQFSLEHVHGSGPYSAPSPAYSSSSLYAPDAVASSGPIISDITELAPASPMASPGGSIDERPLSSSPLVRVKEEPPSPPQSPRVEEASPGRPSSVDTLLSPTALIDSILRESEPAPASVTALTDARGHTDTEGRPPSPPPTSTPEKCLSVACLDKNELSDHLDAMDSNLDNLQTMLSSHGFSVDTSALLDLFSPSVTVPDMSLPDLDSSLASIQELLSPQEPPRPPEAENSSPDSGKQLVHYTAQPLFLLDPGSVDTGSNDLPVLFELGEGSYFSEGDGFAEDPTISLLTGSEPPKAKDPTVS
How it was run: as §1

SPIC = target: T2, SPIC (Homo sapiens, UniProt Q8N5J4 1-248); details: protein: recombinant; tags: N-terminal GST; dsDNA, one strand shown
T2 sequence: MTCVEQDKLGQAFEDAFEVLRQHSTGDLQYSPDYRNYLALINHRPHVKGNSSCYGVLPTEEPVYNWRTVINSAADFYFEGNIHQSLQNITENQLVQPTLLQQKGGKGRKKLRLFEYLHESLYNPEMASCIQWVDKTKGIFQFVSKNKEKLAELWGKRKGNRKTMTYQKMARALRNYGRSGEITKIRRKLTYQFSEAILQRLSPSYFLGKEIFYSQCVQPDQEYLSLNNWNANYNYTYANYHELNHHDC
How it was run: as §1

ELF4 = ELF4 (Homo sapiens, UniProt Q99607 1-663); details: protein: recombinant; tags: N-terminal GST; dsDNA, one strand shown
ELF4, sequence (Q99607 whole entry): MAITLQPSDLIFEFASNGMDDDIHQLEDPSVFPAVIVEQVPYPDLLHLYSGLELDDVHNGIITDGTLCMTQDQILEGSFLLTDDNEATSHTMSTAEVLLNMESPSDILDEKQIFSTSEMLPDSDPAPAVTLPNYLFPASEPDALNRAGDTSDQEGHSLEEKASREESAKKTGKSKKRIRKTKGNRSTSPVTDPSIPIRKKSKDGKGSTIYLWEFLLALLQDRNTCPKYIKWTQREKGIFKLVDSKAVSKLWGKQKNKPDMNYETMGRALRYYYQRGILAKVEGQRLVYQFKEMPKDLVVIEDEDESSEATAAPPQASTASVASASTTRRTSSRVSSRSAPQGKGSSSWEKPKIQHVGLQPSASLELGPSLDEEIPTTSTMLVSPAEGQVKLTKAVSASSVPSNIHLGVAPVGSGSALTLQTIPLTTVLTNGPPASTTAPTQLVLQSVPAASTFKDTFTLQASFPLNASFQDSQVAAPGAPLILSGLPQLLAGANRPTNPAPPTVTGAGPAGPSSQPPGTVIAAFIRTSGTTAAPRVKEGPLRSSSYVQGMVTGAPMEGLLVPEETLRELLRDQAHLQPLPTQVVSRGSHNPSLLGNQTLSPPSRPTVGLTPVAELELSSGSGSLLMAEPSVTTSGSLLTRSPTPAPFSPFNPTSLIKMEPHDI
How it was run: as §1

ELK4 = target: T3, ELK4 (Homo sapiens, UniProt P28324-2 1-405); details: protein: recombinant; tags: N-terminal GST; dsDNA, one strand shown
T3 sequence: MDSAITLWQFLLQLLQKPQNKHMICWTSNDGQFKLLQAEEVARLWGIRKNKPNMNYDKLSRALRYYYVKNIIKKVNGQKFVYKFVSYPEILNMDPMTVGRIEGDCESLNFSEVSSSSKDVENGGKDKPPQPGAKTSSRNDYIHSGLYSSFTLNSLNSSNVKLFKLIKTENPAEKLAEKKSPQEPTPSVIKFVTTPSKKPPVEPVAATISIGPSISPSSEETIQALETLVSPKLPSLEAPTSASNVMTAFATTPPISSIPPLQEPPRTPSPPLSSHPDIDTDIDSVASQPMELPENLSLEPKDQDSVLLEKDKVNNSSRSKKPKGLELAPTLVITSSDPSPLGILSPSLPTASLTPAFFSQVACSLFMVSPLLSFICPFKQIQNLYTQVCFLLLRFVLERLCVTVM
How it was run: as §1

ETV2 = target: T4, ETV2 (Homo sapiens, UniProt O00321 1-342); details: protein: recombinant; tags: N-terminal GST; dsDNA, one strand shown
T4 sequence: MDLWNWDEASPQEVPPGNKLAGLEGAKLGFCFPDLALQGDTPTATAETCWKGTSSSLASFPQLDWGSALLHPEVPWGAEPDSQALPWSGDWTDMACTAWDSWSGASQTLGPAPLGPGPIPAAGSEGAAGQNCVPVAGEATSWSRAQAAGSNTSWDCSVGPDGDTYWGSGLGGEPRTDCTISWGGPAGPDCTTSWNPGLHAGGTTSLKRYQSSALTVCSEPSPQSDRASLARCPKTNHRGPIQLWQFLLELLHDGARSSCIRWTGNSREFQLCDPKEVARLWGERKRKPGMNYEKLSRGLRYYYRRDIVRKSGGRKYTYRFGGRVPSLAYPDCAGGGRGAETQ
How it was run: as §1

ELF3 = target: T5, ELF3 (Homo sapiens, UniProt P78545 1-371); details: protein: recombinant; tags: N-terminal GST; dsDNA, one strand shown
T5 sequence: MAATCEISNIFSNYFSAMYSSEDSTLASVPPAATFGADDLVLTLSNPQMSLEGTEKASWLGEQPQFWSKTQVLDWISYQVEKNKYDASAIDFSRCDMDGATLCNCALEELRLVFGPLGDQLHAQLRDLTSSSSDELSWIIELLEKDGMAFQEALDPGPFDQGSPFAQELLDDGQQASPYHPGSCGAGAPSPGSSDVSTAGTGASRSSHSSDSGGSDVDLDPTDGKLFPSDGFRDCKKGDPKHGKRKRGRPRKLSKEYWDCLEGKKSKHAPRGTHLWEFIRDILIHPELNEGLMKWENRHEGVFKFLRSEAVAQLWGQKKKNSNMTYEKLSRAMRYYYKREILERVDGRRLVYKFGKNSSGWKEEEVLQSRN
How it was run: as §1

CRX = CRX (Homo sapiens, UniProt O43186 1-299); details: protein: recombinant; tags: N-terminal GST; dsDNA, one strand shown
CRX, sequence (O43186 whole entry): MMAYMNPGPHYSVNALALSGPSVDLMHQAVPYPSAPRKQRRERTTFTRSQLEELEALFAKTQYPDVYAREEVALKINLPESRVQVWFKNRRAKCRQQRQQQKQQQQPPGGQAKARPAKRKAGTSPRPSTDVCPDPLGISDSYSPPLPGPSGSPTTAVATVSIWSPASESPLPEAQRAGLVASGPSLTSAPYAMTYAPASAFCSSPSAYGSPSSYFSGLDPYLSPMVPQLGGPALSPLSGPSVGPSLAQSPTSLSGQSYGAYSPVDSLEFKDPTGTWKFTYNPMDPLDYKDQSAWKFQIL
How it was run: as §1

ETV1 = ETV1 (Homo sapiens, UniProt P50549 1-477); details: protein: recombinant; tags: N-terminal GST; dsDNA, one strand shown
ETV1, sequence (P50549 whole entry): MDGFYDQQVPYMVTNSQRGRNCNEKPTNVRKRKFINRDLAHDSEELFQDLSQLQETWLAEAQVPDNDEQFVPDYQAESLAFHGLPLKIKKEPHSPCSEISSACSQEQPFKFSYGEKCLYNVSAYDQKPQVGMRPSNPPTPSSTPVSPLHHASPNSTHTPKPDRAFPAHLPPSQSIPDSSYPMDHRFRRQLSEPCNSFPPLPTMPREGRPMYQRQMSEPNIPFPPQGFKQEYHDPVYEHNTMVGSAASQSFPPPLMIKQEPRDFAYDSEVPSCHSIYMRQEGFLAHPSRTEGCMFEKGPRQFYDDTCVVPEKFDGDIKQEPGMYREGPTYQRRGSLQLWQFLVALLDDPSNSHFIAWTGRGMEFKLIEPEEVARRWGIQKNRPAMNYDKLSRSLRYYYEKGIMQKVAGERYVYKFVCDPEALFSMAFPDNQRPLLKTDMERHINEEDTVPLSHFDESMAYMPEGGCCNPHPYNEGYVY
How it was run: as §1

ERF = target: T6, ERF (Homo sapiens, UniProt P50548 1-548); details: protein: recombinant; tags: N-terminal GST; dsDNA, one strand shown
T6 sequence: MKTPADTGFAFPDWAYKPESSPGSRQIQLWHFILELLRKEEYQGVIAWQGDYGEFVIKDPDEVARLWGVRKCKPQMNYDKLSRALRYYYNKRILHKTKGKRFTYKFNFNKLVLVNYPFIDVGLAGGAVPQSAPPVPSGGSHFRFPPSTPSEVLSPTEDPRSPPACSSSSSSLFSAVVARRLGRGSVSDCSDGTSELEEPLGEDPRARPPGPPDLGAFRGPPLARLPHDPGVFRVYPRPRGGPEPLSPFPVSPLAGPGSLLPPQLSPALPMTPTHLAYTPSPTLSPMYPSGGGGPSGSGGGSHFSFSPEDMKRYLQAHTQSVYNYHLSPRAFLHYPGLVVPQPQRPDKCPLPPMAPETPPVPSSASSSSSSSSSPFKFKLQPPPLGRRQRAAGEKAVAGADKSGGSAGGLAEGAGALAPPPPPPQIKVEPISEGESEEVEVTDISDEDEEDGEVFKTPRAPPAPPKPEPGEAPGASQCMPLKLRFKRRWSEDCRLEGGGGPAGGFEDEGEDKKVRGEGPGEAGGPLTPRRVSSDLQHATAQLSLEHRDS
How it was run: as §1

ETV3L = target: T7, ETV3L (Homo sapiens, UniProt Q6ZN32 1-361); details: protein: recombinant; tags: N-terminal GST; dsDNA, one strand shown
T7 sequence: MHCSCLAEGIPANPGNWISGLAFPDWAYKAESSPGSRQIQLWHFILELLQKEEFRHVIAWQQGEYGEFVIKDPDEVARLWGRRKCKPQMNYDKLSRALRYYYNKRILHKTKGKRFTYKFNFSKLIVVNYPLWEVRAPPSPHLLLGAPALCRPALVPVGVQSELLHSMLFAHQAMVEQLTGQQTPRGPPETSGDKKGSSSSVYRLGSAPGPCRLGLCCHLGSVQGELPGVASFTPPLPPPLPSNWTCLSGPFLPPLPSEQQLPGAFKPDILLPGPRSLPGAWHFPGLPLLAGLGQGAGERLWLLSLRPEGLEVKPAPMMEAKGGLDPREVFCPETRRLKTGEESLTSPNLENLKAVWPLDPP
How it was run: as §1

ETS2 = target: T8, ETS2 (Homo sapiens, UniProt P15036 1-469); details: protein: recombinant; tags: N-terminal GST; dsDNA, one strand shown
T8 sequence: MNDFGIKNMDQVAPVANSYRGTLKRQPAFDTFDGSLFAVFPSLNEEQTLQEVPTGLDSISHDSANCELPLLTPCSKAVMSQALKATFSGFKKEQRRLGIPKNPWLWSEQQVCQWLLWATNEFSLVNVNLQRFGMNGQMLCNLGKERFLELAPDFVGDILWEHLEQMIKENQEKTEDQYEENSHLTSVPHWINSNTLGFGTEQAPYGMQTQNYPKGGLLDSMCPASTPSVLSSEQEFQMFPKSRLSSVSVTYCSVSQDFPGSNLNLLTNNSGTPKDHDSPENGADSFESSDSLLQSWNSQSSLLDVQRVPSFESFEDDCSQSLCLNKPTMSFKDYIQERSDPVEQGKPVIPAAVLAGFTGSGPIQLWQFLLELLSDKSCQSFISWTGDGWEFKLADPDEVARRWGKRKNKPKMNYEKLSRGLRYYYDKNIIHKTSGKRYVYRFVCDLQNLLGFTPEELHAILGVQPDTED
How it was run: as §1

SPDEF = target: T9, SPDEF (Homo sapiens, UniProt O95238 1-335); details: protein: recombinant; tags: N-terminal GST; dsDNA, one strand shown
T9 sequence: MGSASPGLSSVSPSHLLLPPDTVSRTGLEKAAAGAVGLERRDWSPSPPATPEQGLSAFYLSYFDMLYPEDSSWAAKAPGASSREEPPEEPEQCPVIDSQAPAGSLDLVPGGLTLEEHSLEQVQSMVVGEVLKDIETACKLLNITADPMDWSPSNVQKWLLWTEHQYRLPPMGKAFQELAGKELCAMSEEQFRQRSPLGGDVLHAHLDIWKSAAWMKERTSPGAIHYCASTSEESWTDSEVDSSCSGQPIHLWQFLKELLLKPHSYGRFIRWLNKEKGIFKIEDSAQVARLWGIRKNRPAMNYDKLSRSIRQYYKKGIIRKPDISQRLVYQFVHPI
How it was run: as §1

ETV7 = target: T10, ETV7 (Homo sapiens, UniProt Q9Y603 1-341); details: protein: recombinant; tags: N-terminal GST; dsDNA, one strand shown
T10 sequence: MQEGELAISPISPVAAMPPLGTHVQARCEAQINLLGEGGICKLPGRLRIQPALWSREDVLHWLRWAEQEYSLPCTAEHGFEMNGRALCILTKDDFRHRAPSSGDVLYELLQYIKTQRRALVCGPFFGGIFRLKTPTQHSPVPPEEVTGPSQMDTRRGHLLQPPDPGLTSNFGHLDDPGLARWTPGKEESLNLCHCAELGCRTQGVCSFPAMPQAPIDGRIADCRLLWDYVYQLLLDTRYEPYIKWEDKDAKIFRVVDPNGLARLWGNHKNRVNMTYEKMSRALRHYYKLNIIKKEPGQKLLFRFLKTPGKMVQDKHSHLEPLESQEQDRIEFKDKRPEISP
How it was run: as §1

ELF5 = target: T11, ELF5 (Homo sapiens, UniProt Q9UKW6-2 1-255); details: protein: recombinant; tags: N-terminal GST; dsDNA, one strand shown
T11 sequence: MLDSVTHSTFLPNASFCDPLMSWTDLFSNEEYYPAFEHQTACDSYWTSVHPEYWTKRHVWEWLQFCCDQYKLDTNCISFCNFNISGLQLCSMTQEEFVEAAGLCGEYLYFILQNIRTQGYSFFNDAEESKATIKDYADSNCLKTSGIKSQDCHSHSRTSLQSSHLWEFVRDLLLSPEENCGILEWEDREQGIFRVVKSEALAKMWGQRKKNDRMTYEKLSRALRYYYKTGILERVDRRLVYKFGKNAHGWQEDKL
How it was run: as §1

ETV3 = target: T12, ETV3 (Homo sapiens, UniProt P41162-2 1-143); details: protein: recombinant; tags: N-terminal GST; dsDNA, one strand shown
T12 sequence: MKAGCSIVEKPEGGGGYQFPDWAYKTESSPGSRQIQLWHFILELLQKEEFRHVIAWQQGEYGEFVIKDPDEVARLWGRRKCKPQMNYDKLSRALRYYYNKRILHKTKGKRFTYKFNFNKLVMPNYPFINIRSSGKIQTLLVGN
How it was run: as §1

ETV6 = ETV6 (Homo sapiens, UniProt P41212 1-452); details: protein: recombinant; tags: N-terminal GST; dsDNA, one strand shown
ETV6, sequence (P41212 whole entry): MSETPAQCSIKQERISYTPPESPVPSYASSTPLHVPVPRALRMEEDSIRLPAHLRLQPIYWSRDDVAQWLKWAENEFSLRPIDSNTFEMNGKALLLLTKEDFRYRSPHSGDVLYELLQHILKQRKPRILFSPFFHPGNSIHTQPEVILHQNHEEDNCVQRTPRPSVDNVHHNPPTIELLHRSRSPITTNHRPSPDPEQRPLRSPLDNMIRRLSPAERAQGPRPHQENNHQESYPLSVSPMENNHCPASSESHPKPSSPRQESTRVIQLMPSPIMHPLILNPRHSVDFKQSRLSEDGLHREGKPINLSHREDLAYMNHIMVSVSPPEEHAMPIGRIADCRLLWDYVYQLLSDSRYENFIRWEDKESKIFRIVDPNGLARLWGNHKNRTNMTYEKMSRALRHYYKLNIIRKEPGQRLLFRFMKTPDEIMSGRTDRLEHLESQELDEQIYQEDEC
How it was run: as §1

GATTCA
binding signal (FEV): 1.08 fold enrichment (6-mer frequency, TF over GST control)
binding signal (ETV5): 1.08 fold enrichment (6-mer frequency, TF over GST control)
binding signal (HSF1): 1.13 fold enrichment (6-mer frequency, TF over GST control)
binding signal (SPIC): 1.14 fold enrichment (6-mer frequency, TF over GST control)
binding signal (ELF4): 1.15 fold enrichment (6-mer frequency, TF over GST control)
binding signal (ELK4): 1.24 fold enrichment (6-mer frequency, TF over GST control)
binding signal (ETV2): 1.08 fold enrichment (6-mer frequency, TF over GST control)
binding signal (ELF3): 1.26 fold enrichment (6-mer frequency, TF over GST control)
binding signal (CRX): 1.13 fold enrichment (6-mer frequency, TF over GST control)
binding signal (ETV1): 1.15 fold enrichment (6-mer frequency, TF over GST control)
binding signal (ERF): 1.06 fold enrichment (6-mer frequency, TF over GST control)
binding signal (ETV3L): 1.19 fold enrichment (6-mer frequency, TF over GST control)
binding signal (ETS2): 1.18 fold enrichment (6-mer frequency, TF over GST control)
binding signal (SPDEF): 1.12 fold enrichment (6-mer frequency, TF over GST control)
binding signal (ETV7): 1.09 fold enrichment (6-mer frequency, TF over GST control)
binding signal (ELF5): 1.05 fold enrichment (6-mer frequency, TF over GST control)
binding signal (ETV3): 1.2 fold enrichment (6-mer frequency, TF over GST control)
binding signal (ETV6): 1.13 fold enrichment (6-mer frequency, TF over GST control)
